Experimental data taken from PubChem BioAssay.
The source made the active and inactive calls. How the calls were made is not given here.

molecular target: Pantothenate synthetase (Mycobacterium tuberculosis (strain ATCC 25618 / H37Rv)) (UniProt P9WIL5); test: Coupled enzyme confirmation of inhibitors against recombinant Mtb PanC (AID 375); settings: coupled enzyme assay; at 10 µM, hits give high values;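 further: 0% = full reaction with vehicle and 100% = no enzyme background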
Sequence (P9WIL5 whole entry, looked up): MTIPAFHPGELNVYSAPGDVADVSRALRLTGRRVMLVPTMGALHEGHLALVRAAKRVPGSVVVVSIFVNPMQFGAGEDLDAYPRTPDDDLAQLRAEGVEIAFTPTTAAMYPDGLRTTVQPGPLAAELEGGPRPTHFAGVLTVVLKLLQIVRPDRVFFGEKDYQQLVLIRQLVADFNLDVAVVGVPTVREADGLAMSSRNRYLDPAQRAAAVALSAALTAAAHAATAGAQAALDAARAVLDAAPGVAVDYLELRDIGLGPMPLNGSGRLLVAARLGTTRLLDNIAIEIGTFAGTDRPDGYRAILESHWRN

SMILES | inhibition
CCS(=O)(=O)N1CCCC(C(=O)NCc2cccc(OC)c2)C1 (configuration not stated) | 1% (inactive)
FC(F)(F)c1cc(-c2ccco2)nc(-n2nnc3ccccc32)n1 | 0% (inactive)
COc1cccc(C(=O)CN2CCC(NC(=O)NC3CCCCC3)CC2)c1 | 6% (inactive)
CC(=O)Nc1nc2c(c3c1c(=O)oc1ccccc13)CC(C)CC2 (configuration not stated) | 0% (inactive)
C=CCn1c(SCc2ccc3nonc3c2)nnc1-c1cccs1 | 7% (inactive)
Cc1cc(C)c2c(n1)nn1c(C3CC3)cc(C(F)(F)F)nc21 | 5% (inactive)
COc1cccc(NC(=O)c2ccco2)c1 | 0% (inactive)
CN1CCN(CCCNC(=O)Cn2ncc3c4ccccc4n(C)c3c2=O)CC1 | 0% (inactive)
CCc1cc2c(=O)n(C(C)C(=O)OC3CCCCC3)cnc2s1 (configuration not stated) | 0% (inactive)
Cc1ccccc1-c1nc(CN2CCC(C(=O)N3CCC(C(N)=O)CC3)CC2)c(C)o1 | 0% (inactive)
COCCCn1c2nc3ccccc3nc2c2c(=O)n(-c3ccccc3OC)cnc21 | 11% (inactive)
COc1ccc(-c2cc(O)cc(O)c2)cc1 | 0% (inactive)
COCCNC(=O)CSc1nc(-c2ccc(OC)c(OC)c2)cc(C(F)(F)F)n1 | 2% (inactive)
O=C(NCC1COc2ccccc2O1)c1ccccc1 (configuration not stated) | 2% (inactive)
Cc1sc2nc(SCC(=O)NCc3ccco3)n(CCc3ccccc3)c(=O)c2c1C | 0% (inactive)
Fc1ccc(-n2c(Cc3ccccc3)nnc2SCc2nc(-c3cccs3)no2)cc1 | 0% (inactive)
CC(NC(=O)CSc1n[nH]c(=O)n1C1CC1)C12CC3CC(CC(C3)C1)C2 (configuration not stated) | 3% (inactive)
